BAZ2B inh – blocks human BAZ2B | actives 4.4% (n = 360,000) | AlphaScreen BAZ2B-H3K14Ac peptide displacement | AID 504333 | Potency, µM (highest dose often 114 µM), without a hit: at the top dose activity change, negative = inhibition, actives largely listed as inhibitors | Q9UIF8; note: potency is the fitted concentration of half-maximal effect; % is set by controls: 0 for no effect and ±100 for the full control effect; nearly all actives have a fitted effect of over 60% in size
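BAZ2B 50 nM plus b-H3(5-23)K14Ac 50 nM, PBS pH 7.4/0.01% Tween-20, 30 min RT; compound added (max 110 uM), 30 min RT; streptavidin donor/Ni-chelate acceptor beads 10 ug/mL final, 20 min dark; AlphaScreen read.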
PLK1 PBD inh – inhibitors of human PLK1 polo-box domain binding. P53350. Plk1 PBD binding of FITC phosphopeptide, fluorescence polarization. Potency, µM, without a hit: max response, negative = inhibition, actives largely listed as inhibitors. actives 2.8% (n = 360,000); note: potency is the fitted concentration of half-maximal effect; series mostly up to about 57 µM; % is set by controls: 0 for no effect and ±100 for the full control effect; nearly all actives have a fitted effect of over 65% in size
JMJD2A Tudor – blocks the human JMJD2A Tudor domain; AlphaScreen JMJD2A-Tudor / H3K4me3 peptide binding; O75164; Potency, µM (series often up to 114 µM), for inactives: at the top dose activity change, negative = inhibition, usual class: inhibitors; AID 504339; actives 4.4% (n = 390,000); note: potency is the fitted concentration of half-maximal effect; % is set by controls: 0 for no effect and ±100 for the full control effect; nearly all actives have a fitted effect of over 50% in size
HP1b chromo inh – inhibitors of HP1-beta chromodomain binding to methylated histone tails; P83916; AlphaScreen HP1-beta / biotin-H3K9me3 peptide binding; Potency, µM (top dose mostly 114 µM), for the others: at the top dose activity change, negative = inhibition, actives largely listed as inhibitors; actives 0.56% (n = 390,000); note: potency is the fitted concentration of half-maximal effect; nearly all actives have a fitted effect of over 70% in size
Target sequence (P83916 whole entry, looked up): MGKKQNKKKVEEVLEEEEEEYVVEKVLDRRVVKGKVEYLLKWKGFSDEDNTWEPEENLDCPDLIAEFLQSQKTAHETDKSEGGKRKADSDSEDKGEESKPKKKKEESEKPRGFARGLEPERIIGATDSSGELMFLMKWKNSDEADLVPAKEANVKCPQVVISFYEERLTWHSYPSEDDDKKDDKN
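Compound inhibition of the preformed complex between 50 nM HP1-beta and 50 nM biotinylated H3K9me3 peptide was read by AlphaScreen. Buffer was PBS pH 7.4 with 0.01% Tween-20. Incubations ran 30 min at room temperature, with 10 ug/mL donor/acceptor beads.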
PI5P4Ka inh – PI5P4K alpha (human) kinase inhibition. P48426. PI5P4Kalpha enzyme, ADP-Glo luminescence, 60 min; hits give low values. max response, %. actives 1.2% (n = 330,000). AID 652105; active = max response of -50% or lower; inconclusive = between -30% and -50%; inactive = -30% or higher; note: value at the top dose of about 77 µM; % is set by controls: 0 for no effect and ±100 for the full control effect
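ADP-Glo luminescence end-point read after a 60 min room-temperature kinase reaction of PI5P4Kalpha plus substrate, initiated with ATP at 5 microM final. Buffer: 0.038 M HEPES pH 7.4, EGTA, 0.1% CHAPS, 5% DMSO.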
G9a inh – inhibitors of human histone lysine methyltransferase G9a; Q96KQ7; G9a H3K9 monomethylation, AlphaScreen, 2 h; Potency, µM (series often up to 102 µM), for inactives: top-dose activity, negative = inhibition, usual class: inhibitors; actives 8.8% (n = 350,000); note: potency is the fitted concentration of half-maximal effect; % is set by controls: 0 for no effect and ±100 for the full control effect; nearly all actives have a fitted effect of over 75% in size
Target sequence (Q96KQ7 913-1193 limits assumed): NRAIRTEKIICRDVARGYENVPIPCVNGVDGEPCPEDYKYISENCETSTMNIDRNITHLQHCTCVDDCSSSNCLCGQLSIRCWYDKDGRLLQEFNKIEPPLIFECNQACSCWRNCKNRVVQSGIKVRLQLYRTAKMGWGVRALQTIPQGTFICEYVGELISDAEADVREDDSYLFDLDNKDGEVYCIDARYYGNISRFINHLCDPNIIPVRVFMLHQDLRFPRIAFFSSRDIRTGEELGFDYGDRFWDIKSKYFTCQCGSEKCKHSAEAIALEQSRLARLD
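Methyltransferase reactions run at room temperature for 2 h (20 nM enzyme, 500 nM biotin-H3K9 peptide, 20 uM SAM) after a 15 min compound preincubation; product detected by AlphaScreen beads and anti-H3K9me1 antibody.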
Starred values were filed as active, the others as inactive; ? = inconclusive; · = no result given; [ ] = remark or other dose. Rows were chosen to be rich in hits. Some 12% of all compounds tested hit in one or more screens of this group. Unless noted, calls come from the whole dose curve; as a rule, active = well fitted curve in the direction sought with a large enough effect; inconclusive = small, poorly fitted or top-dose-only effect, or another doubt; inactive = no such curve, though single readings can be large; an effect the other way counts as inactive or inconclusive.

SMILES	BAZ2B inh	PLK1 PBD inh	JMJD2A Tudor	HP1b chromo inh	PI5P4Ka inh	G9a inh
N#Cc1cc2c(nc1SCc1ccncc1)CCC2	3%	?	22µM*	10%	·	3.2µM*
Cc1cc(C(=O)NNC(=S)Nc2ccccc2)nn1C	3%	-15%	-13%[11.4 µM]	80%	12	32µM*
Cc1cnc(=O)[nH]c1SCc1ccc([N+](=O)[O-])cc1	?	?	-29%	12%	1	63µM*
C#CCOCCOCCOCCNc1nc(N2CCN(C(=O)C([C@@H](C)CC)n3cc(C(N)CC(C)C)nn3)CC2)nc(N2CCN(C(=O)[C@H](CCC(=O)O)n3cc(C(N)Cc4ccc(O)cc4)nn3)CC2)n1 (stereo partly specified)	?	-1%	79µM*	55%	10	?
Nc1c2c(nc3sc4c(c13)CCCC4)CCCCCC2	-2%	-13%	-25%	22%	1	-5%[59 µM]
O=C(Nc1ccc(Cl)cc1)Nc1cccnc1	0%	-9%	-15%	9%	·	-5%[12.7 µM]
COc1cc(OC)c(OC)cc1CN1CCN(Cc2cccn2C)CC1	40µM*	-11%	3.5µM*	25µM*	4	3.5µM*
COc1cc2c(cc1N)-c1ccc(N)cc1C2	·	3%	14µM*	?	-17	·
CC(C)CCC(CCN1CCCC1)c1ccc2c(c1)OCO2 (stereo unspecified)	-35%	-5%	1.4µM*	?	6	-4%
COC(=O)c1c(NC(=O)CCc2ccc(C)o2)sc(C)c1C	-11%	-23%	0%	30%	-13	?
CCCCNC(=O)C1c2ccccc2OCC(=O)N1Cc1ccccc1 (stereo unspecified)	·	0%	·	·	-1	·
O=C(Nc1ccccn1)c1ccc2c(c1)OCCO2	-8%	-9%	-3%	17%	-12	16%[59 µM]
CCc1cccc(Nc2ncnc3onc(-c4ccc(F)cc4)c23)c1	62%[57.1 µM]	·	34%	86%	·	24%[59 µM]
O=C(CC1C(=O)NCCN1Cc1ccccc1C(F)(F)F)NCCN1CCCCC1=O (stereo unspecified)	-9%	2%	18%	60%	0	40µM*
O=[N+]([O-])c1cc2c(cc1/C=N\NS(=O)(=O)c1ccccc1)OCO2	-5%	-17%	-11%	23%	·	4µM*
Cc1cccc(S(=O)(=O)Nc2cc(Cl)ccc2N2CCOCC2)c1	·	-9%	-22%	21%	6	·
COc1ccc(N2C(=S)NC(C)(C)CC2(C)c2ccc(OC(C)=O)cc2OC(C)=O)cc1 (stereo unspecified)	?	-3%	-21%	11%	3	79µM*
CCCCc1ccc(-n2nc3ccc(NC(=O)c4cc5ccccc5o4)cc3n2)cc1	0%	·	-15%	27%	·	-1%[59 µM]
O=C(NNC(=S)NC(=O)c1ccco1)c1ccc(F)cc1	-1%	-11%	2%	55%	-6	?
CCC(=O)Nc1ccc(Cl)c(NC(=O)c2ccc([N+](=O)[O-])cc2)c1	4%	8.4µM*	?	11%	-23	12%[59 µM]
COc1cc(C(=O)OCc2cc(=O)n3nc(C(C)C)sc3n2)cc(OC)c1OC	?	·	-24%	?	·	15%[59 µM]
CC(C)CCn1nc(C(=O)OCC(=O)NC(C)c2ccccc2)c2ccccc2c1=O (stereo unspecified)	·	0%	·	·	-14	·
CCCn1c(SCC(=O)NC(=O)NC(C)(C)C)n[nH]c1=O	-13%	27µM*	-24%	25%	-5	5%
Cc1ccc(NC2CCCN(C(=O)CCN3CCCCO3)C2)cc1C (stereo unspecified)	-29%	2%	-7%	15%	4	32µM*
CCn1c(-c2ccccc2O)n[nH]c1=S	-32%	-22%	4µM*	29%	·	14µM*

Compound activity (PubChem)
